Results: PubChem BioAssay (EPA / NIEHS)
Several values for one entry are separate records, joined by “and”; a condition that tells them apart may be missing. Equal entries are not always repeated. Results filed as inconclusive are left out. The source holds several records for some structures; these can differ, active in one and inactive in another. Activity calls are given as the source filed them. The calls were made as follows, unless noted: active = hit-call score of the fitted dose curve at least 0.9, where 1 is the maximum; inconclusive = response in the unintended direction; inactive = score below 0.9.

Experiments:
[1] = target: human Peroxisome Proliferator-activated Receptor delta (PPARd), PPARD (gene 5467) (UniProt Q03181); assay: ATG_PPARd_TRANS: Attagene TRANS-FACTORIAL HepG2 Assay for human Peroxisome Proliferator-activated Receptor delta (PPARd) (AID 2283002)
Summary of the method: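 HepG2 cells transiently transfected with multiplexed GAL4-UAS reporter units and exogenous chimeric NR-Gal4 proteins; 24 h compound exposure. Reporter mRNA measured by RT-PCR, 6-FAM labelling, HpaI digestion and capillary electrophoresis; gain of signal versus DMSO.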

[2] = read-out: Intercellular Adhesion Molecule 1 (ICAM1), ICAM1 (gene 3383); assay: BSK_3C_ICAM1: BioMAP Diversity Plus: 3C Assay for Intercellular Adhesion Molecule 1 (ICAM1) Biomarker Activity (AID 2283003; active = hit-call score of the fitted dose curve at least 0.9, where 1 is the maximum; inactive = score below 0.9); settings: primary human endothelial cells (HUVEC); actives raise or lower the signal
Summary of the method: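 Human vascular endothelial primary cells, 3C conditions, 24 h treatment. ICAM-1 by ELISA.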

[3] = target: human Retinoic Acid Receptor beta (RARb), RARB (gene 5915) (UniProt P10826); assay: ATG_RARb_TRANS: Attagene TRANS-FACTORIAL HepG2 Assay for human Retinoic Acid Receptor beta (AID 2283004)
Summary of the method: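 Readout is reporter mRNA induction: RNA reverse-transcribed, PCR-amplified, FAM-labelled, HpaI-cut and resolved by capillary electrophoresis. Transiently transfected HepG2 cells carrying exogenous NR–Gal4 chimeras were dosed for 24 h; activity fitted upward relative to DMSO.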

[4] = BSK_3C_Proliferation: Cell Proliferation Assessment in the BioMAP Diversity Plus: 3C Assay (AID 2283006; active = hit-call score of the fitted dose curve at least 0.9, where 1 is the maximum; inactive = score below 0.9;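 as to AC50: potency may reflect either rise or fall in cell number versus DMSO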); settings: primary human endothelial cells (HUVEC)
Summary of the method: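 Proliferation of human vascular endothelial primary cells after 48 h dosing, quantified as SRB-stained protein at 560 nm relative to DMSO.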

[5] = target: Peroxisome proliferator-activated receptor gamma (Homo sapiens) (UniProt P37231); assay: ATG_PPARg_TRANS: Attagene TRANS-FACTORIAL HepG2 Assay for human Peroxisome Proliferator-activated Receptor-gamma (PPARg) (AID 2283007)
Summary of the method: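 Twenty-four hours after chemical dosing of transiently transfected HepG2 cells, isolated RNA was converted to cDNA, reporter sequences amplified and 6-FAM-labelled, then HpaI-digested and analysed by capillary electrophoresis. Signal increase against DMSO was fitted.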

[6] = target: Nuclear receptor subfamily 1 group I member 2 (Homo sapiens) (UniProt O75469); assay: ATG_PXR_TRANS: Attagene TRANS-FACTORIAL HepG2 Assay for human Pregnane X Receptor (PXR) (AID 2283008)
Summary of the method: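 HepG2 cells transiently transfected with GAL4-UAS reporter units and PXR-Gal4 chimera, exposed 24 h. Reporter mRNA quantified by RT-PCR, fluorescent labelling, HpaI digestion and capillary electrophoresis; gain of signal vs DMSO.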

[7] = target: human Retinoic Acid Receptor gamma (RARg), RARG (gene 5916) (UniProt P13631); assay: ATG_RARg_TRANS: Attagene TRANS-FACTORIAL HepG2 Assay for human Retinoic Acid Receptor gamma (RARg) (AID 2283009);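 as to AC50: AC50 is for reporter induction above DMSO meaning RARg activation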
Summary of the method: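 HepG2, RARg-GAL4 TRANS system, 24 h exposure; reporter mRNA by RT-PCR + CE fluorescence; increase over DMSO.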

[8] = target: human RAR-related Orphan Receptor beta (RORb), RORB (gene 6096) (UniProt Q92753); assay: ATG_RORb_TRANS: Attagene TRANS-FACTORIAL HepG2 Assay for human RAR-related Orphan Receptor beta (RORb) (AID 2283010)
Summary of the method: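 In this TRANS-format test, human HepG2 cells express chimeric NR-Gal4 fusion proteins driving GAL4-UAS reporters. After 24 h dosing, reporter transcripts are measured by fluorescent RT-PCR/capillary electrophoresis, with DMSO as negative control.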

[9] = target: Retinoic acid receptor alpha (Homo sapiens) (UniProt P10276); assay: ATG_RARa_TRANS: Attagene TRANS-FACTORIAL HepG2 Assay for human Retinoic Acid Receptor alpha (RARa) (AID 2283005)
Summary of the method: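 HepG2 cells transiently transfected with multiple reporter units expressing chimeric RARα-GAL4 fusion, with GAL4-UAS-driven reporters. After 24 h compound exposure, reporter mRNA induction quantified by RT-PCR and capillary electrophoresis with fluorescent labeling; gain-of-signal fitted relative to DMSO control.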

[10] = target: human RAR-related Orphan Receptor gamma (RORg), RORC (gene 6097) (UniProt P51449); assay: ATG_RORg_TRANS: Attagene TRANS-FACTORIAL HepG2 Assay for human RAR-related Orphan Receptor gamma (RORg) (AID 2283011)
Summary of the method: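 Transient MRTU transfection of HepG2 (TRANS format, exogenous NR-Gal4 chimera). 24 h dosing. Total RNA → oligo(dT) RT → PCR → 6-FAM labelling → HpaI cut → CE. Gain vs DMSO.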

Measured: AC50

Sequence of Nuclear receptor subfamily 1 group I member 2 (Homo sapiens) (O75469 whole entry, looked up, the tested form may be a part): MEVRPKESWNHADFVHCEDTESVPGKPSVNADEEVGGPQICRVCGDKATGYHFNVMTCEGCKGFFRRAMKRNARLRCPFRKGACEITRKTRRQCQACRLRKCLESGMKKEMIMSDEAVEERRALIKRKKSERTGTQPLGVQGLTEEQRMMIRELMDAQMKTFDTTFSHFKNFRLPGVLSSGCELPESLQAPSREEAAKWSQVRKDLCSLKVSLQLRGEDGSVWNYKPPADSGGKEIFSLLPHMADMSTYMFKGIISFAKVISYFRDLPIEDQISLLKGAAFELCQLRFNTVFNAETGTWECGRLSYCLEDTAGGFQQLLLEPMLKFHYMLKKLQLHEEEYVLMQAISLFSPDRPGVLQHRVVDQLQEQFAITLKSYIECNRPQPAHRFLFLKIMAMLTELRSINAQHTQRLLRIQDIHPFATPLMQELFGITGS
Sequence of Peroxisome proliferator-activated receptor gamma (Homo sapiens) (P37231 whole entry, looked up): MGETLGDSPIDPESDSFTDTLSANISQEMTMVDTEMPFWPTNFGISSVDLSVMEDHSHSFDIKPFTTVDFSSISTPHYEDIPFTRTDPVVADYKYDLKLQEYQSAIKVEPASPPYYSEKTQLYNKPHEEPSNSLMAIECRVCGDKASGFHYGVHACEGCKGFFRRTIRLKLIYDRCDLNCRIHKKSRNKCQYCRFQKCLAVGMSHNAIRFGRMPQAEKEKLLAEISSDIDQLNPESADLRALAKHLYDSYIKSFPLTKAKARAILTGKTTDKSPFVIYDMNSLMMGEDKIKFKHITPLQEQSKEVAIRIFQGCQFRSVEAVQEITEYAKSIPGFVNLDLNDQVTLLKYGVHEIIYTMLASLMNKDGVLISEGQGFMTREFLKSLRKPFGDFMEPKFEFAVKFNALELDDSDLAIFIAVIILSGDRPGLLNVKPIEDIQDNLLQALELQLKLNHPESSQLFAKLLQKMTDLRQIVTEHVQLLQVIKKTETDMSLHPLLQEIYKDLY
Sequence of human Peroxisome Proliferator-activated Receptor delta (PPARd), PPARD (gene 5467) (Q03181 whole entry, looked up, the tested form may be a part): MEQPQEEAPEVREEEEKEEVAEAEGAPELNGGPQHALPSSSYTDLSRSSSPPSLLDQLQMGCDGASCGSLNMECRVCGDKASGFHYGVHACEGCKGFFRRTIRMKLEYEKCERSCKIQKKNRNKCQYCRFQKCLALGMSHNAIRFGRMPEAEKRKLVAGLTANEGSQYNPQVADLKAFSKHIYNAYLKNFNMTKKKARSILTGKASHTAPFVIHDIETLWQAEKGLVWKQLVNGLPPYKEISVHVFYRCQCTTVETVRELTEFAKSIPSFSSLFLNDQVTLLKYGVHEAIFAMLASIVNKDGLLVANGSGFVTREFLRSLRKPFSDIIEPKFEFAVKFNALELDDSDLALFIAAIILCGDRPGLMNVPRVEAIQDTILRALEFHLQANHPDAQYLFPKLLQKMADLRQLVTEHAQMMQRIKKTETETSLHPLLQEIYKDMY
Sequence of human Retinoic Acid Receptor beta (RARb), RARB (gene 5915) (P10826 whole entry, looked up, the tested form may be a part): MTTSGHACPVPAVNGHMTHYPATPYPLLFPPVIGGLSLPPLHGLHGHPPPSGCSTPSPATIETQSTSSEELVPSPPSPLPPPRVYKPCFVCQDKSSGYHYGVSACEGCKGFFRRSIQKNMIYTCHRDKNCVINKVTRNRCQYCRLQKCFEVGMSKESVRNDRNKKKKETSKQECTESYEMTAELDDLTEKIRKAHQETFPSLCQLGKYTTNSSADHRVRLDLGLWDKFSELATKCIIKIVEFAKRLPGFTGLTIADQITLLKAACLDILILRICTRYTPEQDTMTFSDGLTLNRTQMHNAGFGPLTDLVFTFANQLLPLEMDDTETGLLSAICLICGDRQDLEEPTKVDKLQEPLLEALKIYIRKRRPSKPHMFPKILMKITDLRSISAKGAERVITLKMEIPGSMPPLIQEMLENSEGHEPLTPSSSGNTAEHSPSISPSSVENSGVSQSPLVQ
Sequence of Retinoic acid receptor alpha (Homo sapiens) (P10276 whole entry, looked up, the tested form may be a part): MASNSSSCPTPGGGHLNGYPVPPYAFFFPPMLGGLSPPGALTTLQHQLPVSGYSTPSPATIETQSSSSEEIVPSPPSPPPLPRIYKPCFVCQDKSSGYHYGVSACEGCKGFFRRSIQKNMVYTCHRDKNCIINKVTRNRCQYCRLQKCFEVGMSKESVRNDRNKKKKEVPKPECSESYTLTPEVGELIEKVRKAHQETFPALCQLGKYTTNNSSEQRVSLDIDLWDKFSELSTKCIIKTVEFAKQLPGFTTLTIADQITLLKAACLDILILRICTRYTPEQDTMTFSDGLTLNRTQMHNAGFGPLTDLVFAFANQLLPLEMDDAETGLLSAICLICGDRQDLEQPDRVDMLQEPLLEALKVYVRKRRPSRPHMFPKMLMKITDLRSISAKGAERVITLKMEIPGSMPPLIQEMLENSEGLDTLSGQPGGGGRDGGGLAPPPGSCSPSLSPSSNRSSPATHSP
Sequence of human RAR-related Orphan Receptor beta (RORb), RORB (gene 6096) (Q92753 whole entry, looked up, the tested form may be a part): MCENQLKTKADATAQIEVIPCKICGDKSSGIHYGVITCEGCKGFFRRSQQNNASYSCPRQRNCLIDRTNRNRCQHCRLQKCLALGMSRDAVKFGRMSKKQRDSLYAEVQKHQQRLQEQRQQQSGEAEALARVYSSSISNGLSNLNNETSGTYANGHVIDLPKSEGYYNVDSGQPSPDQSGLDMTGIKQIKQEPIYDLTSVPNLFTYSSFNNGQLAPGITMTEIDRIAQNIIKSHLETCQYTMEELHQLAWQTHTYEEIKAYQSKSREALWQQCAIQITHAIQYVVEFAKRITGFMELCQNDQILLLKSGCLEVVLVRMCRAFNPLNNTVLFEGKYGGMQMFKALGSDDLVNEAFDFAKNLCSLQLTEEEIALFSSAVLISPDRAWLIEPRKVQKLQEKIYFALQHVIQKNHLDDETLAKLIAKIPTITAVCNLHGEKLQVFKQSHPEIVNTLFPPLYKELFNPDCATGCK
Sequence of human Retinoic Acid Receptor gamma (RARg), RARG (gene 5916) (P13631 whole entry, looked up, the tested form may be a part): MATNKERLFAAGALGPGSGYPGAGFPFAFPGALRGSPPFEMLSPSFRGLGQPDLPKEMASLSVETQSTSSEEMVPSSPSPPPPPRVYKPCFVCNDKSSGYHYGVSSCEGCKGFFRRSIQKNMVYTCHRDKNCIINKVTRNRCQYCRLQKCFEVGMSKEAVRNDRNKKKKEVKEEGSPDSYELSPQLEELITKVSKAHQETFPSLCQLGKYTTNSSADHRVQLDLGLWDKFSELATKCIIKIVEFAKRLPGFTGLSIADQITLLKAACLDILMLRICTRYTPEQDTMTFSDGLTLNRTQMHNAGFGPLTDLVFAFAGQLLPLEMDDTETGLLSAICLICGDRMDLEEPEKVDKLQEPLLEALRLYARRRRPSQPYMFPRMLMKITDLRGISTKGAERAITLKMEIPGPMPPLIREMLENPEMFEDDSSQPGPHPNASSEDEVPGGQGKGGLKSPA
Sequence of human RAR-related Orphan Receptor gamma (RORg), RORC (gene 6097) (P51449 whole entry, looked up, the tested form may be a part): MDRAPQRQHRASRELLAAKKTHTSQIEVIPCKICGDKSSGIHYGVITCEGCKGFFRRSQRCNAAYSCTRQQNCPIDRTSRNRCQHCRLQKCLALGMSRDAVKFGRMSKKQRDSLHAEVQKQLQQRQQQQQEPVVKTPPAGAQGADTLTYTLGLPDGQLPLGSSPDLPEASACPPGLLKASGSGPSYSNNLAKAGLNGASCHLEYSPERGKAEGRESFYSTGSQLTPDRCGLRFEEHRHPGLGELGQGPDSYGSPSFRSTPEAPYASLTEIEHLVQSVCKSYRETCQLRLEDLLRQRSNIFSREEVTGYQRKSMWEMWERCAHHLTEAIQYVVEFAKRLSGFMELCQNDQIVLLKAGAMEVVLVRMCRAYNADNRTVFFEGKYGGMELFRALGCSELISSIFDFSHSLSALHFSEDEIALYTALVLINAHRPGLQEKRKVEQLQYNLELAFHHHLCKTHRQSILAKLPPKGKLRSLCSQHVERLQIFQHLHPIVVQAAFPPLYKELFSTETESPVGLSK

Cc1ccc(N=Nc2c(O)ccc3ccccc23)c(C)c1
active: [4] 15 µM | [5] 6.99 µM | [6] 3.36 µM
not listed: [9] | [10]
inactive: all other assays above

O=C(O)c1cccc(C(=O)O)n1
inactive: [1]

CC1=NN(c2ccccc2)C(=O)C1
active: [5] 57.1 µM and 17.3 µM
not listed: [3] | [7]
inactive: all other assays above

CCOC(=O)CN[C@@H](C(=O)N1CC[C@H]1C(=O)NCc1ccc(/C(N)=N/O)cc1)C1CCCCC1
inactive: [1] | [2] | [4] | [5] | [6] | [7]

Oc1cc2ccccc2cc1O
inactive: all assays above

Clc1ccc(Nc2nnc(Cc3ccncc3)c3ccccc23)cc1
inactive: [1] | [2] | [4] | [7]
active: [5] 26.9 µM | [6] 3.3 µM

CCCCc1oc2ccccc2c1C(=O)c1cc(I)c(OCCN(CC)CC)c(I)c1
inactive: [1] | [5] | [6] | [7]
active: [2] 23.3 µM | [4] 5.66 µM

CS(=O)(=O)c1ccc([C@@H](CC2CCCC2)C(=O)Nc2cnccn2)cc1Cl
inactive: [1] | [2] | [5]
active: [4] 31.6 µM | [6] 3.42 µM

OCC(F)(F)C(F)(F)C(F)(F)C(F)(F)C(F)(F)C(F)(F)C(F)(F)C(F)(F)C(F)(F)C(F)(F)C(F)(F)F
active: [4] 141 nM and 224 nM
not listed: [7] | [9]
inactive: all other assays above

O=C1c2ccc(O)c(O)c2C(=O)c2c(O)ccc(O)c21
active: [7] 50 µM
not listed: [9] | [10]
inactive: all other assays above

O=C(c1ccccc1)c1ccccc1
inactive: [1] | [2] | [3] | [4] | [6] | [7] | [8] | [10]
active: [6] 100 µM

CN(CCO)S(=O)(=O)C(F)(F)C(F)(F)C(F)(F)C(F)(F)C(F)(F)C(F)(F)C(F)(F)C(F)(F)F
active: [4] 0.662 µM
inactive: [1] | [2] | [3] | [9] | [4] | [5] | [6] | [7] | [8]

CC(=O)Nc1ccc(O)cc1
inactive: [1] | [2] | [9] | [4] | [10]

N=C(N)c1ccc(OCCCCCOc2ccc(C(=N)N)cc2)cc1
inactive: [1] | [2]
active: [4] 5.13 µM

CCCCCCCCCCCCCC[n+]1ccccc1
active: [5] 13.6 µM
inactive: [1] | [3] | [9] | [6] | [7]

CC(C)(C)C1CCCCC1O (centres undefined)
inactive: [1] | [3] | [6] | [7] | [8] | [10]

FC(F)(F)C(F)(F)C(F)(F)C(F)(F)I
inactive: [1] | [3] | [5] | [6] | [10]

CC(C)C=O
not listed: [2] | [4]
inactive: all other assays above

C=CCOCC(CO)(CO)CO
active: [6] 15.1 µM
inactive: [1] | [3] | [9] | [5] | [7]

Clc1ccc2c(Cl)ccnc2c1
inactive: [1] | [3] | [9] | [7]
active: [5] 16.9 µM | [6] 25.8 µM

CCCCCCCCCCCCCCC
inactive: [1] | [2] | [4] | [10]

COc1cccc(O)c1
inactive: [1] | [2] | [4] | [10]

C=Cc1ccc(O)c(OC)c1
active: [5] 8.33 µM | [6] 70.3 µM
inactive: [1] | [3] | [9] | [7] | [10]

O=C(O)CN(CCCN(CC(=O)O)CC(=O)O)CC(=O)O
inactive: [1] | [3] | [9] | [7] | [8] | [10]

COC(O)c1ccccc1 (centres undefined)
not listed: [2] | [4] | [7]
inactive: all other assays above
